The values that follow come from PubChem BioAssay (EPA / NIEHS).

Activity calls are given as the source filed them. Rule for the calls: active = hit-call score of the fitted dose curve at least 0.9, where 1 is the maximum; inactive = score below 0.9.

Read-out in the assay: Vascular endothelial growth factor receptor 2 (Homo sapiens) (UniProt P35968)
Briefly: BSK_4H_VEGFRII: BioMAP Diversity Plus: 4H Assay for Vascular endothelial growth factor receptor 2 (VEGFR2) Biomarker Activity (AID 2283031).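 For AC50: cell-surface VEGFR2 protein level quantified by ELISA.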 The settings on record: primary human endothelial cells (HUVEC); actives raise or lower the signal. Put shortly: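 Primary human umbilical vein endothelial cells in the BioMAP 4H system were dosed with test chemical, and 24 h later VEGFRII was measured by ELISA. Activity was fitted bidirectionally against DMSO as negative control and baseline.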
Take `CN(C)C(=O)NC1(c2ccccc2)CCN(CCC[C@]2(c3ccc(Cl)c(Cl)c3)CCCN(C(=O)c3ccccc3)C2)CC1`: the result was inactive.
For `CCCCOC(=O)CCCCC(=O)OCCCC`, the outcome was inactive.
Same read-out and setting: the result for `C=CCCCCCCCCCCCC` reads “inactive”.
As to `Nc1nc(Cl)nc2c1ncn2[C@H]1C[C@H](O)[C@@H](CO)O1`, the AC50 (usually the concentration at which the activity in the assay is half-maximal) is 2.65 µM (active).
As for `Cc1ccc(C(C)(C)C)c(O)c1`, the result was inactive.
On the same count and under the same terms, the result for `Oc1ccccc1O` reads “inactive”.
Same read-out and setting: the result for `CCCCC(CC)COC(=O)CCCCCCCC(=O)OCC(CC)CCCC` (stereo not drawn) reads “inactive”; that for `CC(=O)[C@@]1(O)CC[C@H]2[C@@H]3CCC4=CC(=O)CC[C@]4(C)[C@H]3CC[C@@]21C`, “inactive”; that for `CCCCCCCCCCCCCCOS(=O)(=O)O`, “inactive”.
Same read-out and setting: the result for `O=C(O)c1cccnc1` reads “inactive”.
In the case of `Nc1nc(=S)c2[nH]cnc2[nH]1`, the outcome was inactive.
The same measure, in the same setting: as for `CCN(CC)CCOc1ccc(C(=C(Cl)c2ccccc2)c2ccccc2)cc1`, the entry is “inactive”; as for `CCCCc1nc2cccnc2n1Cc1ccc(-c2ccccc2-c2nnn[nH]2)cc1`, “inactive”; as for `CC(C)c1cccc(C(C)C)c1`, “inactive”.
Consider `O=C1O[C@H]([C@H](O)CO)C(O)=C1O`, for which the outcome was inactive.
Same read-out and setting: the result for `CC(=O)O` reads “inactive”; that for `CS(=O)(=O)c1ccc([C@@H](C[C@H]2CCC(=O)C2)C(=O)Nc2cnccn2)cc1Cl`, “inactive”; that for `CC(C)(O)c1ccc(CNC(=O)c2cccnc2Oc2ccc(F)cc2)cc1`, “inactive”.
For `O=NO`, the result was inactive.
On to `CC(=O)O[C@]1(C(C)=O)CC[C@H]2[C@@H]3C=C(Cl)C4=CC(=O)[C@@H]5C[C@@H]5[C@]4(C)[C@H]3CC[C@@]21C`, for which the result was inactive.
On the same count and under the same terms, the result for `CCCCC(CC)CO` (stereo not drawn) reads “inactive”; that for `COc1ccc(OC(F)(F)F)cc1CN[C@H]1CCCN[C@H]1c1ccccc1`, “inactive”; that for `CCc1nc(N)nc(N)c1-c1ccc(Cl)cc1`, “inactive”.
Still for that read-out and setting: as for `O=C1CCCCC1`, the entry is “inactive”; as for `O=C(O)CN(CC(=O)O)CC(=O)O`, “inactive”; as for `CC(=O)OC1CC(C)OC(C)O1` (stereo not drawn), “inactive”.
For `COC(=O)[C@H]1[C@H]2C[C@@H]3c4[nH]c5cc(OC)ccc5c4CCN3C[C@H]2C[C@@H](OC(=O)c2cc(OC)c(OC)c(OC)c2)[C@@H]1OC`, the result was inactive.
Still for that read-out and setting: the result for `CCCC[C@H]1CN(CC2CCOCC2)C(=O)OC12CCN(C1(C)CCN(C(=O)c3c(C)ncnc3C)CC1)CC2` reads “inactive”.
